The whole screen tested about 420,000 compounds, of which about 64,000 (15%) were called active. About 27% were inconclusive and are not listed. The list is a sample of the results. Unmarked numbers belong to inactive results. Calls follow the shape of the dose curve; as a rule, active = well fitted inhibition curve with a large enough effect; inconclusive = small, poorly fitted or top-dose-only effect; inactive = flat fitted curve, though single readings scatter.
% is scaled to controls: 0 for no effect and ±100 for the full control effect; potency is read from the fitted curve at half-maximal effect.

The assay is described as follows: qHTS for Inhibitors of human tyrosyl-DNA phosphodiesterase 1 (TDP1): qHTS in cells in absence of CPT. Also: nearly all actives have a fitted effect of over 55% in size. As to conditions: DT40 Tdp1-/- hTDP1 cells, no CPT, ATP luminescence, 48 h; activity change, negative = growth inhibition: at 46.2 µM (top of the series). In a few lines:
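Luminescent ATP content (CellTiter-Glo) served as the growth readout. Knockout chicken DT40 cells expressing human TDP1 were exposed to compounds without camptothecin for a minimum 48 hr at 37 °C.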
In general terms: Quantitative high-throughput screening tests each substance at several concentrations.
On to `Cc1ccc(C2(C)NC(=O)N(CC(=O)N3CC(=O)Nc4ccccc43)C2=O)cc1` (stereo not given), for which the “activity change, negative = growth inhibition” value is -4.34%.
The same measure, in the same setting: to `Cn1c(SCc2ccc(F)cc2)nnc1-c1ccncc1` belongs 6.54%.
As to `CCCCCCCCCCCCC(NC(C)=O)(C(=O)OCC)C(=O)OCC`, the Potency is 20.6 µM (active).
For `COc1ccccc1CNc1ncncc1-c1cccc(NS(C)(=O)=O)c1`, the Potency entry was “inactive”.
The same measure, in the same setting: to `O=C(Cc1ccc(S(=O)(=O)N2CCOCC2)s1)N1CCN(c2ccc(C(F)(F)F)cc2[N+](=O)[O-])CC1` belongs 9.2 µM (active).
For `CCN=C1SC(CC(=O)Nc2ccc(C)cc2)C(=O)N1CC` (stereo not given), the “activity change, negative = growth inhibition” value is 3.16%.
With `Cc1ccc(SC(=O)COc2ccc(C)c(C)c2)cc1`, the “activity change, negative = growth inhibition” value was -15.4%.
As to `COc1ccc(OCC(=O)Nc2nnc(-c3ccco3)s2)cc1`, the “activity change, negative = growth inhibition” value was -20.5%.
As to `C[C@H]1CN([C@@H](C)CO)C(=O)CCCn2nncc2CO[C@@H]1CN(C)S(=O)(=O)c1cccc(C#N)c1`, the “activity change, negative = growth inhibition” value was 3.79%.
For `Cc1cc(C)c2nc(-c3cccnc3)cc(C(=O)Nc3ccc(S(=O)(=O)Nc4onc(C)c4C)cc3)c2c1`, the “activity change, negative = growth inhibition” value was -22.7%.
Still for that read-out and setting: to `O=C(CN1C(=O)c2ccc([N+](=O)[O-])cc2C1=O)Nc1nnc(C2CC2)s1` belongs -1.22%; to `CCOCCCNC(=O)C(NC(=O)c1ccccc1O)c1ccccc1` (stereo not given), -7.83%.
In the case of `CCCCN1C(=O)/C(=C(/C#N)C(N)=O)c2ccccc21`, the “activity change, negative = growth inhibition” value was -2.74%.
As for `Cc1n[nH]c(C)c1S(=O)(=O)N1CCCC(C(=O)NCC2COc3ccccc3O2)C1` (stereo not given), the “activity change, negative = growth inhibition” value is -25.9%.
`COc1cc(OC)c2c(c1Cl)OC1(C2=O)C(O)=CC(=O)CC1C` (stereo not given): the “activity change, negative = growth inhibition” value was -6.94%.
Still for that read-out and setting: to `CCS(=O)(=O)N1CCC(N2CCN(c3ccccc3)CC2)CC1` belongs -2.72%; to `Cn1cc(C(=O)c2ccc(Cl)cc2Cl)cc1C(=O)NN`, -21.6%; to `C=CCc1ccccc1OCC(=O)N/N=C/c1ccccc1OCC`, -40.8%.
On to `CC(C)c1ccc(NS(=O)(=O)c2cn(C)c(=O)n(C)c2=O)cc1`, for which the “activity change, negative = growth inhibition” value was -14.9%.
Same read-out and setting: the figure for `O=C(NCc1csc(-c2cccs2)n1)C1CC1` is -6.41%; for `CC(C)OCCCNC(=O)CNC(=O)c1cccs1` it is -7.96%.
The same measure, in the same setting: to `COc1ccccc1P(=O)(c1ccccc1)c1ccccc1NC(C)=O` (stereo not given) belongs -11.8%.
With `Cc1cc(=O)n(C)c(=O)n1CCCNc1ccccc1`, the “activity change, negative = growth inhibition” value is -23.9%.
In the case of `Cc1ccc(OCC(=O)Nc2ccc(Cl)c(-c3nc4ccccc4[nH]3)c2)cc1C`, the “activity change, negative = growth inhibition” value is -98.6%.
Take `CCCCCCOC(=O)NCC(O)c1ccccc1` (stereo not given): the “activity change, negative = growth inhibition” value was -20.7%.
Same read-out and setting: to `Cc1ccc(CNC(=O)CC(NC(=O)c2ccccc2)c2ccccc2)cc1` (stereo not given) belongs 11.7%.
`O=C(NNC(=S)NC1CC2CCC1C2)c1ccc(Cl)cc1` (stereo not given): the Potency is 23.1 µM (active).
As to `CC1=C(C(=O)OC2CCCCC2)C(c2ccccc2F)NC(=O)N1` (stereo not given), the “activity change, negative = growth inhibition” value is -19.8%.
On to `COCCCN1C(=O)C(=O)/C(=C(/O)c2ccc(S(=O)(=O)N3CCOCC3)cc2)C1c1ccc(F)cc1` (stereo not given), for which the “activity change, negative = growth inhibition” value is 17.4%.
As for `CC1CCCCN1CC(=O)N1CCCc2c1c(=O)oc1ccc(OCc3ccccc3)cc21` (stereo not given), the Potency is 4.61 µM (active).
As to `CN(Cc1ccccc1)C(=O)[C@@H]1CCCN1C(=O)[C@@H]1CCCN1C(=O)c1c(F)cccc1F`, the “activity change, negative = growth inhibition” value is -18.5%.
On to `c1ccc2c(C[n+]3csc4ccccc43)cccc2c1`, for which the Potency was 0.82 µM (active).
As for `O=C(O)CCC(=O)N(Cc1ccccc1)Cc1ccccc1`, the “activity change, negative = growth inhibition” value is 2.82%.
As to `CCCN(C(=O)COC(=O)CNS(=O)(=O)c1ccc(NC(C)=O)cc1)C1CCS(=O)(=O)C1` (stereo not given), the “activity change, negative = growth inhibition” value was 24.2%.
Consider `COC(=O)c1sccc1NC(=O)CC1C(=O)NCCN1C(=O)Nc1ccc(F)cc1F` (stereo not given), for which the “activity change, negative = growth inhibition” value was -0.938%.
With `C[C@@H](C(=O)N1CCNCC1)n1cc(CCC(=O)O)nn1`, the “activity change, negative = growth inhibition” value is -8.65%.
Regarding `C#CCCCc1nc2ccccc2c(=O)n1N`, the “activity change, negative = growth inhibition” value is -22.3%.
Take `COc1ccc(C(=O)COC(=O)CCCC(=O)Nc2cc(C(F)(F)F)ccc2Cl)cc1`: the “activity change, negative = growth inhibition” value was -26.7%.
With `CCOC(=O)c1ccc(NC(=O)C2CC(=O)N(c3ccc4c(c3)OCCO4)C2)cc1` (stereo not given), the “activity change, negative = growth inhibition” value is -1.25%.
As to `Cc1ccc(-n2ncc(C(=O)NC3CC3)c2C2CCN(C(=O)OC(C)(C)C)CC2)c(C)c1`, the “activity change, negative = growth inhibition” value was -18.3%.
Consider `O=C(CCS(=O)(=O)c1ccccc1)N(Cc1cccnc1)c1nc2c(F)cccc2s1`, for which the Potency was 2.31 µM (active).
Take `O=C(CSc1nnc(C2CC2)n1Cc1ccccc1)Nc1cccnc1Cl`: the “activity change, negative = growth inhibition” value is 6.73%.
With `COc1cccc2c(=O)n(CC(=O)N3CCCCCC3)ccc12`, the Potency result is “inactive”.
Take `CN(CC(=O)NC(=O)Nc1ccccc1F)Cc1ccccc1`: the “activity change, negative = growth inhibition” value was -25.6%.
For `COc1ccc(/C=C/c2ccccn2)cc1OC`, the Potency is 12.6 µM (active).
Turning to `O=C(Nc1ccccc1Cl)Nc1cccc2cccnc12`, the “activity change, negative = growth inhibition” value was -2.9%.
As to `COc1ccccc1NC(=O)CCCc1c[nH]c2ccccc12`, the “activity change, negative = growth inhibition” value was -21.7%.
In the case of `CCOC(=O)N1CCN(C(=O)c2ccc(S(=O)(=O)Nc3cccc(C(F)(F)F)c3)cc2)CC1`, the Potency was 6.51 µM (active).
As to `O=C(COC(=O)Cc1ccc([N+](=O)[O-])cc1)NC1CCCCCC1`, the “activity change, negative = growth inhibition” value is 21.9%.
As to `O=C(c1cc2ccccc2o1)N1CCN(S(=O)(=O)c2ccc(Cl)s2)CC1`, the Potency is 14.6 µM (active).
On to `CCC(C)[C@@H](C(=O)N1CCNCC1)n1cc(CCCCN)nn1` (stereo not given in full), for which the “activity change, negative = growth inhibition” value is -5.37%.
In the case of `O=C(CN1C(=O)c2ccccc2C1=O)NCc1ccc(C(=O)O)cc1`, the “activity change, negative = growth inhibition” value is -16.5%.
In the case of `CCCCCC(=O)N1CCN(S(=O)(=O)c2ccc3c(c2)OCCCO3)CC1`, the “activity change, negative = growth inhibition” value was -29%.
Consider `COC(=O)c1ccccc1NC(=O)C1CCN(C(=O)N2CCOc3ccccc32)CC1`, for which the Potency was 23.1 µM (active).
Take `Cc1ccc(NC(=S)N2CCN(c3ncccn3)CC2)cc1C`: the “activity change, negative = growth inhibition” value was -16.6%.
With `CCC(C)N(C(=O)CSc1nnnn1-c1ccccc1OC)C1CCS(=O)(=O)C1` (stereo not given), the “activity change, negative = growth inhibition” value is 15.2%.
For `O=C(CCc1nc(CN2CCN(S(=O)(=O)c3ccc(Cl)cc3)CC2)no1)N1CCCCC1`, the “activity change, negative = growth inhibition” value was -21.3%.
The same measure, in the same setting: the figure for `NS(=O)(=O)c1cccc(NC(=O)COC(=O)c2cc([N+](=O)[O-])ccc2N2CCCC2)c1` is -4.81%.
For `CN(C)CCCN(C(=O)COc1ccccc1)c1nc2c(Cl)cccc2s1`, the “activity change, negative = growth inhibition” value is 19.3%.
Consider `COc1cccc(-c2coc3cc4oc(=O)c(CC(=O)O)c(C)c4cc23)c1`, for which the “activity change, negative = growth inhibition” value was -9.2%.
As to `Cc1ccc(SCC(=O)N2CCN(c3ccc(F)cc3)CC2)cc1`, the “activity change, negative = growth inhibition” value was -28%.
As to `CO[C@@H]1CN(C)C(=O)c2cc(NC(=O)C3CC3)ccc2OC[C@H](C)N(C(=O)CN2CCOCC2)C[C@@H]1C`, the “activity change, negative = growth inhibition” value was -1.78%.
For the compound `c1ccc2c(c1)OC1OC2Oc2ccccc21`, the “activity change, negative = growth inhibition” value is -15.1%.
As to `COc1ccc(CNC(=O)c2ccc(-c3cccnc3)c3ccoc23)cc1OC`, the Potency was 18.4 µM (active).
On to `Cc1cccc(C(=O)NCC(=O)OCC(=O)N(C)CC(=O)Nc2ccccc2Cl)c1`, for which the “activity change, negative = growth inhibition” value is -9.68%.

The values above are taken from PubChem BioAssay AID686978 (National Center for Advancing Translational Sciences (NCATS), 2013).
